# Shown is part of a subset that was picked to be rich in the strongest signals.
# B1: SUN4 (Saccharomyces cerevisiae), P53616 (protein)
# chain: MGSSHHHHHHSSGLVPRGSHNGSIYGDLADFSGPYEKFEDGTIPCGQFPSGQGVIPISWLDEGGWSGVENTDTSTGGSCKEGSYCSYACQPGMSKTQWPSDQPSDGRSIGGLLCKDGYLYRSNTDTDYLCEWGVDAAYVVSELSNDVAICRTDYPGTENMVIPTYVQAGDSLPLTVVDQDTYYTWQGLKTSAQYYVNNAGISVEDACVWGSSSSGVGNWAPLNFGAGSSDGVAYLSLIPNPNNGNALNFNVKIVAADDSSTVNGECIYENGSFSGGSDGCTVSVTAGKAKFVLYN
# Key:
# Test in all cases: glycan array binding signal (z-score within array); higher = stronger binding
# Details in all cases: glycan notation: IUPAC condensed, linker removed
# [1] = biological target: Gal(b1-4)GlcNAc(b1-3)Gal(b1-4)GlcNAc(b1-3)Gal(b1-4)GlcNAc(b1-2)Man(a1-3)[Gal(b1-4)GlcNAc(b1-3)Gal(b1-4)GlcNAc(b1-3)Gal(b1-4)GlcNAc(b1-2)Man(a1-6)]Man(b1-4)GlcNAc(b1-4)[Fuc(a1-6)]GlcNAc
# Summary of the method: (§1)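 Glycan array data were curated from 3228 arrays in the Consortium for Functional Glycomics database and kept only where the protein sequence was available. Glycan names were converted to IUPAC-condensed notation, and columns mapping to the same glycan were averaged. The binding signal is a within-array Z-score, averaged across arrays of the same protein sequence at different concentrations or buffers and across linkers. Negative Z-scores can be read as non-binding.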
# [2] = biological target: Gal(b1-4)GlcNAc(b1-3)[Gal(b1-4)GlcNAc(b1-6)]Gal(b1-4)GlcNAc
# Summary of the method: as §1
# Gal3S6S(b1-4)GlcNAc = biological target: Gal3S6S(b1-4)GlcNAc
# Summary of the method: as §1
# [3] = biological target: GalNAc(a1-3)GalNAc(b1-3)Gal(a1-4)Gal(b1-4)Glc
# Summary of the method: as §1
# [4] = biological target: GalNAc(b1-4)GlcNAc(b1-2)Man(a1-3)[GalNAc(b1-4)GlcNAc(b1-2)Man(a1-6)]Man(b1-4)GlcNAc(b1-4)GlcNAc
# Summary of the method: as §1
# [5] = biological target: GalNAc(b1-4)GlcNAc(b1-3)GalNAc(b1-4)GlcNAc
# Summary of the method: as §1
# GalNAc(b1-4)GlcNAc6S = biological target: GalNAc(b1-4)GlcNAc6S
# Summary of the method: as §1
# GalNAc3S(b1-4)GlcNAc = biological target: GalNAc3S(b1-4)GlcNAc
# Summary of the method: as §1
# GlcA(b1-3)GlcNAc = biological target: GlcA(b1-3)GlcNAc
# Summary of the method: as §1
# [6] = biological target: GlcNAc(a1-3)Gal(b1-4)GlcNAc
# Summary of the method: as §1
# [7] = biological target: GlcNAc(b1-2)Gal(b1-3)GalNAc
# Summary of the method: as §1
# [8] = biological target: GlcNAc(b1-2)Man(a1-3)[GlcNAc(b1-4)][GlcNAc(b1-2)Man(a1-6)]Man(b1-4)GlcNAc(b1-4)[Fuc(a1-6)]GlcNAc
# Summary of the method: as §1
# [9] = biological target: GlcNAc(b1-3)Gal(b1-4)GlcNAc(b1-3)Gal(b1-4)GlcNAc
# Summary of the method: as §1
# [10] = biological target: GlcNAc(b1-3)Gal(b1-4)GlcNAc(b1-3)Gal(b1-4)GlcNAc(b1-2)Man(a1-3)[GlcNAc(b1-3)Gal(b1-4)GlcNAc(b1-3)Gal(b1-4)GlcNAc(b1-2)Man(a1-6)]Man(b1-4)GlcNAc(b1-4)GlcNAc
# Summary of the method: as §1
# [11] = biological target: GlcNAc(b1-3)Gal(b1-4)GlcNAc(b1-3)Gal(b1-4)GlcNAc(b1-2)[GlcNAc(b1-3)Gal(b1-4)GlcNAc(b1-3)Gal(b1-4)GlcNAc(b1-6)]Man(a1-6)[GlcNAc(b1-3)Gal(b1-4)GlcNAc(b1-3)Gal(b1-4)GlcNAc(b1-2)Man(a1-3)]Man(b1-4)GlcNAc(b1-4)[Fuc(a1-6)]GlcNAc
# Summary of the method: as §1
# [12] = biological target: GlcNAc(b1-3)Gal(b1-4)GlcNAc(b1-3)Gal(b1-4)GlcNAc(b1-3)Gal(b1-4)GlcNAc(b1-2)[GlcNAc(b1-3)Gal(b1-4)GlcNAc(b1-3)Gal(b1-4)GlcNAc(b1-3)Gal(b1-4)GlcNAc(b1-6)]Man(a1-6)[GlcNAc(b1-3)Gal(b1-4)GlcNAc(b1-3)Gal(b1-4)GlcNAc(b1-3)Gal(b1-4)GlcNAc(b1-2)Man(a1-3)]Man(b1-4)GlcNAc(b1-4)[Fuc(a1-6)]GlcNAc
# Summary of the method: as §1
# [13] = biological target: Neu5Ac(a2-3)Gal(b1-3)GalNAc(b1-3)Gal(a1-4)Gal(b1-4)Glc
# Summary of the method: as §1
# [14] = biological target: Neu5Ac(a2-3)Gal(b1-4)GlcNAc(b1-2)[Neu5Ac(a2-3)Gal(b1-4)GlcNAc(b1-6)]Man(a1-6)[Neu5Ac(a2-3)Gal(b1-4)GlcNAc(b1-2)Man(a1-3)][GlcNAc(b1-4)]Man(b1-4)GlcNAc(b1-4)GlcNAc
# Summary of the method: as §1
# [15] = biological target: Neu5Ac(a2-3)Gal(b1-4)GlcNAc(b1-3)Gal(b1-3)GlcNAc
# Summary of the method: as §1
# [16] = biological target: Neu5Ac(a2-3)Gal(b1-4)[Fuc(a1-3)]GlcNAc
# Summary of the method: as §1
# [17] = biological target: Neu5Ac(a2-3)Gal(b1-4)[Fuc(a1-3)]GlcNAc(b1-3)GalNAc
# Summary of the method: as §1
# [18] = biological target: Neu5Ac(a2-6)Gal(b1-4)GlcNAc(b1-2)Man(a1-3)Man(b1-4)GlcNAc(b1-4)GlcNAc
# Summary of the method: as §1
# [19] = biological target: Neu5Ac(a2-6)Gal(b1-4)GlcNAc(b1-2)Man(a1-3)[GlcNAc(b1-4)][Neu5Ac(a2-6)Gal(b1-4)GlcNAc(b1-2)Man(a1-6)]Man(b1-4)GlcNAc(b1-4)GlcNAc
# Summary of the method: as §1
# [20] = biological target: Neu5Ac(a2-6)Gal(b1-4)GlcNAc(b1-2)Man(a1-3)[Neu5Ac(a2-6)Gal(b1-4)GlcNAc(b1-2)Man(a1-6)]Man(b1-4)GlcNAc(b1-4)GlcNAc
# Summary of the method: as §1
# [21] = biological target: Neu5Ac(a2-6)Gal(b1-4)GlcNAc(b1-2)Man(a1-3)[Neu5Ac(a2-6)Gal(b1-4)GlcNAc(b1-2)Man(a1-6)]Man(b1-4)GlcNAc(b1-4)[Fuc(a1-6)]GlcNAc
# Summary of the method: as §1
# [22] = biological target: Neu5Ac(b2-6)Gal(b1-4)GlcNAc
# Summary of the method: as §1
# [23] = biological target: Neu5Gc(a2-6)Gal(b1-4)GlcNAc
# Summary of the method: as §1
# [24] = biological target: Neu5Gc(a2-8)Neu5Gc(a2-3)Gal(b1-4)GlcNAc
# Summary of the method: as §1
binder,measurement,setting,value
B1,glycan array binding signal (z-score),[1],2.9
same,glycan array binding signal (z-score),[2],-1.28
same,glycan array binding signal (z-score),Gal3S6S(b1-4)GlcNAc,2.2
same,glycan array binding signal (z-score),[3],-0.199
same,glycan array binding signal (z-score),[4],4.51
same,glycan array binding signal (z-score),[5],-0.309
same,glycan array binding signal (z-score),GalNAc(b1-4)GlcNAc6S,0.149
same,glycan array binding signal (z-score),GalNAc3S(b1-4)GlcNAc,1.87
same,glycan array binding signal (z-score),GlcA(b1-3)GlcNAc,-0.127
same,glycan array binding signal (z-score),[6],0.414
same,glycan array binding signal (z-score),[7],0.963
same,glycan array binding signal (z-score),[8],-0.555
same,glycan array binding signal (z-score),[9],0.244
same,glycan array binding signal (z-score),[10],0.121
same,glycan array binding signal (z-score),[11],1.97
same,glycan array binding signal (z-score),[12],1.86
same,glycan array binding signal (z-score),[13],0.263
same,glycan array binding signal (z-score),[14],-0.391
same,glycan array binding signal (z-score),[15],-0.71
same,glycan array binding signal (z-score),[16],-0.661
same,glycan array binding signal (z-score),[17],1.91
same,glycan array binding signal (z-score),[18],-0.036
same,glycan array binding signal (z-score),[19],0.646
same,glycan array binding signal (z-score),[20],0.023
same,glycan array binding signal (z-score),[21],0.827
same,glycan array binding signal (z-score),[22],-0.182
same,glycan array binding signal (z-score),[23],-0.424
same,glycan array binding signal (z-score),[24],-0.415

# Reference: the supplement of paper PMC8728848
